# Data as given in PubChem BioAssay (EPA / NIEHS).
# Inconclusive results are not listed. Active and inactive are the calls of the source. How the source made its calls: active means hit-call score of the fitted dose curve at least 0.9, where 1 is the maximum; inconclusive means response in the unintended direction; inactive means score below 0.9.
# Target: rat Opioid Receptor, Non-selective Binding, Oprm1 (gene 25601) (UniProt P33535)
# Assay: NVS_GPCR_rOpiate_NonSelective: NovaScreen (NVS) G Protein-Coupled Receptor Assay for rat Opioid Receptor, Non-selective Binding (AID 2283318)
# Description: NVS_GPCR_rOpiate_NonSelective is a biochemical, single-readout assay that uses extracted gene-proteins from Rat forebrain membranes in a tissue-based cell-free assay. Measurements were taken 1.5 hours after chemical dosing in a 48-well plate.NVS_GPCR_rOpiate_NonSelective is one of one assay component(s) measured or calculated from the NVS_GPCR_rOpiate_NonSelective assay. It is designed to make measurements of radioligand binding, a form of binding reporter, as detected with scintillation counting signals by Filter-based radiodetection technology.Data from the assay component NVS_GPCR_rOpiate_NonSelective was analyzed into 1 assay endpoint. This assay endpoint, NVS_GPCR_rOpiate_NonSelective, was analyzed in the positive analysis fitting direction relative to DMSO as the negative control and baseline of activity. Using a type of binding reporter, loss-of-signal activity can be used to understand changes in the binding as they relate to the gene Oprm1. Furthermore, this assay endpoint can be referred to as a primary readout, because the performed assay has only produced 1 assay endpoint. To generalize the intended target to other relatable targets, this assay endpoint is annotated to the gpcr intended target family, where the subfamily is rhodopsin-like receptor.
# Binding assays used specific radioligands (tritiated, iodinated) with non-radioactive competitive displacement ligands in agonist or antagonist protocols (as indicated) and various reference compounds and inhibitors to titrate specific binding to receptors and transporters. Most enzyme assays (CYPs, kinases, phosphatases, proteases, HDACs) used recombinant protein and specific substrates (fluorescence mostly, some colorimetric and radioactive) and inhibitors, followed by a biochemical separation of substrate and product. All assays for the biochemical HTS were initially run in duplicate at a single concentration (10 uM for CYP450 assays and 25 uM for all others). […] Each assay was run with positive and negative controls, and concurrent controls on every plate. The follow-up (secondary) screen tested active chemical-pairs in concentration series, as well as a few additional assays not tested in the primary screen, some selected negative inactives, and several cases re-run in the concentration series for confirmatory purposes.
# Chain of rat Opioid Receptor, Non-selective Binding, Oprm1 (gene 25601) (P33535 whole entry, looked up): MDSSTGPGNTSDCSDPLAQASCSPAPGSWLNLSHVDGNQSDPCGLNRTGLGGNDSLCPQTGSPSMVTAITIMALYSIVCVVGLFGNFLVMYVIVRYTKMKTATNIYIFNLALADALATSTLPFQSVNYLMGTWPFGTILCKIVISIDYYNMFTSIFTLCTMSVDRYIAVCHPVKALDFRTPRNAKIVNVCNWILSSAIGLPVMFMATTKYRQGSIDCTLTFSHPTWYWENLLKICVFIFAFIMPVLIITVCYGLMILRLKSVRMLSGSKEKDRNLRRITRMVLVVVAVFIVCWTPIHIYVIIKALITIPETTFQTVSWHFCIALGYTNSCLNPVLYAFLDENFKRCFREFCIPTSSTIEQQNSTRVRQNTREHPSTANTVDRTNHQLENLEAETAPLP
SMILES,AC50,outcome
O=c1[nH]sc2ccccc12,19.6 µM (active),
Cc1occc1C(=O)Nc1ccc(C(=O)N2CCC(F)(F)/C(=C\C(=O)N3CCC(N4CCCCC4)CC3)c3ccccc32)cc1,5.85 µM (active),
COc1cccc([C@H](O)C2CCN(CCc3ccc(F)cc3)CC2)c1OC,6.91 µM (active),
c1ccc(C[n+]2cccc3ccccc32)cc1,14.5 µM (active),
Clc1ccccc1C(c1ccccc1)(c1ccccc1)n1ccnc1,,inactive
Clc1cc(Cl)c2c(c1)N=C1CCCCCN1C2,7.31 µM (active),
NCc1cccc(C2CCN(C(=O)c3ccc(C#Cc4ccccc4F)o3)CC2)c1,12.1 µM (active),
CN(C)c1ccc(C(=C2C=CC(=[N+](C)C)C=C2)c2ccc(N(C)C)cc2)cc1,2.21 µM (active),
CCN(CC)C(=O)c1cc(S(=O)(=O)Cc2ccccc2)c(N2CCC(c3ccccc3)CC2)cc1N(CC)CCN(C)C,,inactive
COc1ccc2cc(S(=O)(=O)N[C@H](CC(=O)N[C@H](Cc3ccc(CN4[C@H](C)CCC[C@@H]4C)cc3)C(=O)N(C)C(C)C)c3ccc4c(c3)OCO4)ccc2c1,17.7 µM (active),
CN(C)C(=O)C1(N2CCCCC2)CCN(CC[C@@]2(c3ccc(Cl)c(Cl)c3)CN(C(=O)c3ccccc3)CCO2)CC1,1.73 µM (active),
CC/C(=C(/CC)c1ccc(O)cc1)c1ccc(O)cc1,12 µM (active),
CCN(Cc1cccnc1)C(=O)c1cccc(Cl)c1[C@]1(C)C(=O)N(Cc2ccc(OC)cc2OC)c2ccc(Cl)cc21,5.25 µM (active),
O=C(O)Cc1cc(I)c(Oc2ccc(O)c(I)c2)c(I)c1,,inactive
CN(C[C@@H](CC[N+]12CCC(C3CCCCC3)(CC1)CC2)c1ccc(Cl)c(Cl)c1)C(=O)c1cc(C(F)(F)F)cc(C(F)(F)F)c1,35.5 µM (active),
O=C1c2ccccc2C(=O)N1CCc1noc(-c2ccc(CN3CCCCCC3)s2)n1,21.1 µM (active),
